Source: PubChem (National Center for Advancing Translational Sciences (NCATS))
IkB sig inh: inhibitors of IkB signaling in ABC-DLBCL cells; 110,000 compounds, 0.04% hits; AID 445; ABC-DLBCL IkBa-CBG/CBR dual luciferase ratio, 4 h; response scale: scaled: untreated 0%, proteasome inhibitor 100%; Potency, µM (titrated, usually from 57.1 µM); active means well fitted curve in the direction sought with a large enough effect in the signal ratio, not every such curve was filed as active; inconclusive means small, poorly fitted or top-dose-only effect, or a change in a side signal; the % refers to the signal ratio;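 further: the direction sought is a rising ratio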
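In this assay, an IκBα–CBG68 fusion accumulates when IKK-driven degradation is blocked; native CBR normalizes for cell number. OCI-Ly3 cells were treated 4 h with compound and doxycycline, then green and red light read after Chroma-Glo addition.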
CRE Fsk mod: alters forskolin-stimulated CRE reporter signaling in CHO cells; CHO CRE-bla reporter (cAMP response element driving beta-lactamase), forskolin EC10, beta-lactamase ratio; Potency, µM (highest dose often 38.2 µM), most hits filed as activators; 71,000 compounds, 2.5% hits; AID 662; active means well fitted activation curve with a large enough effect in the signal ratio, with a control signal flat, not every such curve was filed as active; inconclusive means small, poorly fitted or top-dose-only effect, or effect the other way, or a change in a side signal; the % refers to the signal ratio
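CHO CRE-bla cells, overnight plating in Opti-MEM with 0.5% dialyzed FBS; cpd titration + EC10 NKH 477, 3 h 37 °C; CCF4 2 h RT; ex 405/em 460 vs 530 ratio → %Activity, AC50.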
ERK AVP inh: blocks ERK signaling stimulated by vasopressin | AID 995 | Potency, µM (titrated, usually from 57.5 µM), actives largely listed as inhibitors | HEK293-V1b, vasopressin-stimulated pERK AlphaScreen | 72,000 compounds, 0.99% hits; further: nearly all actives have a fitted effect of over 55% in size
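qHTS, compounds titrated on V1b-expressing HEK293 cells. Preincubation 30 min at 37C, vasopressin 25 nM for 5 min, lysis 10 min, bead incubation 5 hr at room temperature.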
TSHR ag: agonists of human thyroid stimulating hormone receptor | 73,000 compounds, 0.48% hits | AID 926 | HEK293-CNG-TSHR cells (CNG channel as cAMP sensor), membrane potential dye, cAMP | Potency, µM (series often up to 57.1 µM), actives largely listed as activators; active means well fitted activation curve with a large enough effect in the main read-out, with a control signal flat, not every such curve was filed as active; inconclusive means small, poorly fitted or top-dose-only effect, or a change in a side signal; inactive means no such curve, though single readings can be large or run the other way; reference of the percent scale not stated here;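 further: the control signal comes from parental cells without the receptor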
Target sequence (P16473 whole entry, looked up): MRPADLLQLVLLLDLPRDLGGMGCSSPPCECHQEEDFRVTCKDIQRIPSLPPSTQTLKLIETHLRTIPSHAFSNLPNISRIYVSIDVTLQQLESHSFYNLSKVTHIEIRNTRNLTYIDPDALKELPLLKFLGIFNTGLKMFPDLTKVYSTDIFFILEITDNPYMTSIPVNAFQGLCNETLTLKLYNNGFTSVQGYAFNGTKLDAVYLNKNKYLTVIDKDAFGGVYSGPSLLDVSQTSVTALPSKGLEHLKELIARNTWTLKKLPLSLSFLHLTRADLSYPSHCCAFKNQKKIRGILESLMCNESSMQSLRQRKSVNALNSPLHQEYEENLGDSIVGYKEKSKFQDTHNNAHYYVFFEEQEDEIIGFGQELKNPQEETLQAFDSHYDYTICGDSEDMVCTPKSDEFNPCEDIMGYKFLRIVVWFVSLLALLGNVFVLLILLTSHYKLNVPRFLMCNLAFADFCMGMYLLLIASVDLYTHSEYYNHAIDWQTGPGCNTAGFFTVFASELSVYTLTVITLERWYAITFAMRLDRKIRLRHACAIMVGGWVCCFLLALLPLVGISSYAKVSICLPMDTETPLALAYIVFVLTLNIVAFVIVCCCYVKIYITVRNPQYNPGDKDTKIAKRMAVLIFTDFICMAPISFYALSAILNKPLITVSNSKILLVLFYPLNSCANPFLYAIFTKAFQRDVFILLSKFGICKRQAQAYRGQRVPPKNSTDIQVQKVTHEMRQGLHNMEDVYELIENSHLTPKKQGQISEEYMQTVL
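HEK 293 cells stably expressing TSHR and a cAMP-gated CNG channel; parental CNG-only cells as counterscreen. Cells preloaded 60 min with membrane potential dye plus 100 uM RO 20-1724, then compound 30 min; fluorescence read at 590 nm.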
HEK293 cAMP ctrl: raises cAMP in parental HEK293 cells, TSHR agonist counter-screen. 73,000 compounds, 2.5% hits. Potency, µM (highest dose often 57.1 µM), actives largely listed as activators. parental HEK293 CNG cAMP sensor, membrane potential fluorescence; further: nearly all actives have a fitted effect of over 55% in size
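Parental HEK 293 cells stably expressing a modified CNG channel (no TSHR) report cAMP rise as membrane depolarization. Membrane potential dye with 100 uM RO 20-1724 was loaded for 60 min at room temperature, then compound added for 30 min; fluorescence read at 590 nm.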
Hits are given with their value; – = inactive; ? = inconclusive; · = not tested or not shown; [ ] = another dose, or the depositor's remark. The list is not random: actives were taken first. Their share in the collection is about 3.6%. Unless noted, the call rests on the fitted dose curve; in most records, active means well fitted curve in the direction sought with a large enough effect; inconclusive means small, poorly fitted or top-dose-only effect, or another doubt; inactive means no such curve, though single readings can be large; an effect the other way counts as inactive or inconclusive.

SMILES | IkB sig inh | CRE Fsk mod | ERK AVP inh | TSHR ag | HEK293 cAMP ctrl
COC(=O)C1=C(C)NC(C)=C(C(=O)OC)C1C1CC=CCC1 (stereo unspecified) | · | · | · | 20µM | –
CC1(C)CC(N2CCN(c3ccccc3)CC2)=CC(=[N+]2CCCC2)C1 | ? | – | – | ? | 7.9µM
Cc1ccccc1-c1nc(CN2CCC(C(=O)N3CCC(C(N)=O)CC3)CC2)c(C)o1 | – | – | – | – | –[11.4 µM]
COC(=O)c1ccc(OC(=O)C2CC(=O)N(c3ccc(C)cc3C)C2)cc1 (stereo unspecified) | – | – | – | – | –
COc1cccc(Cn2c(=O)c(CCc3ccccc3)nc3cnc(N4CCOCC4)nc32)c1 | –[11.4 µM] | 2µM | – | – | –
CCCCCn1c(CN2CCN(c3cccc(Cl)c3)CC2)nc2c1c(=O)[nH]c(=O)n2C | ? | 13µM | – | ? | ?
CCOC(=O)c1oc2ccccc2c1NC(=O)c1cc(OC)cc(OC)c1 | – | 10µM | – | ? | ?
Cn1nnnc1Sc1ncnc2scc(-c3ccccc3)c12 | ? | 0.5µM | – | ? | ?
CCOC(=O)c1c(NC(=O)c2ccccc2OCC)sc2c1CCC(CC)C2 (stereo unspecified) | – | · | · | · | ·
CCOc1cccc(-c2nnc3sc(COc4ccc(C)cc4)nn23)c1 | – | – | – | ? | 25.1µM
Cc1c(Br)c(C(F)(F)F)nn1CC(=O)NCC1CCCO1 (stereo unspecified) | – | – | – | – | –
O=C(O)c1ccccc1N[C@H](c1ccccc1)c1ccc2cccnc2c1O | –[11.4 µM] | –[7.6 µM] | –[11.5 µM] | –[11.4 µM] | –[11.4 µM]
COCC(=O)N1CCC2(CCN(Cc3ccc(C#N)cc3)CC2)CC1 | –[11.4 µM] | – | – | – | –
COc1cccc(-c2nnc(SCC(=O)N(C(C)C)C(C)C)o2)c1 | – | – | – | ? | 16µM
COc1cccc(Cn2c(=O)c(CCc3ccccc3)nc3cnc(N4CCNCC4)nc32)c1 | –[11.4 µM] | ? | – | – | –
CCOCCc1nnc(NC(=O)c2cc(OC)c(OC)c(OC)c2)s1 | – | 10µM | – | – | –
O=c1cc(CSc2nc3cc(Cl)ccc3o2)nc2sccn12 | – | ? | – | – | –
C=CCOc1cccc(C2/C(=C(/O)c3ccc(Cl)cc3)C(=O)C(=O)N2CCN2CCOCC2)c1 (stereo unspecified) | – | – | – | – | –
CCCc1nc2ccccc2n2c(-c3ccccc3)c3c(=O)n(C)c(=O)n(C)c3c12 | – | · | · | · | ·
Cn1c(CSc2ccccc2)c(C#N)c2ccccc21 | – | ? | – | ? | 25.1µM
CCOc1ccc(OCC)c(NS(=O)(=O)c2cc(-c3cnc(C)o3)ccc2OC)c1 | – | · | · | · | ·
CC(=O)N1CCC2(CCCN(C(c3ccccc3)c3ccccc3)C2)CC1 | –[11.4 µM] | ? | – | ? | 16µM
COc1ccc2nc(SCC(=O)N3CCCCCC3)c(C#N)cc2c1 | – | ? | – | · | –
CCCSc1oc(-c2ccco2)nc1S(=O)(=O)c1ccccc1 | – | – | – | ? | 25µM
COc1ccc(C(=O)Nc2cccc3c2C(=O)NC3=O)cc1S(=O)(=O)N1CCOCC1 | – | 2.51µM | ? | – | –
SMILES | IkB sig inh | CRE Fsk mod | ERK AVP inh | TSHR ag | HEK293 cAMP ctrl
COc1ccc(C(=O)Nc2cc3c(cc2C#N)OCO3)cc1S(=O)(=O)N1CCN(C)CC1 | – | – | – | – | –
O=C(OCc1c(Cl)nc2sccn12)c1cc2c(s1)CCCC2 | – | ? | – | ? | 13µM
CC(C)OC(=O)CSc1nc2cccnc2n1C1CCCCC1 | – | ? | – | ? | 16µM
Cc1noc(C)c1C(=O)N1CCC2(CC1)CCN(C(c1ccccc1)c1ccccc1)CC2 | –[11.4 µM] | – | – | 32µM | –
Cc1cccn2cc(CCNC(=O)c3ccc(Br)o3)nc12 | ? | – | · | ? | 31.6µM
COc1ccccc1/C=C/c1nc(C#N)c(NCCc2ccccc2)o1 | – | · | · | · | ·
CCCC[C@@H]1C[C@H]1C(NC(=O)c1ccccc1)c1ccc(-c2ccccc2)cc1 (stereo partly specified) | · | – | – | – | –
CCC(=O)N1C(C(=O)N2CCCC2)CSC1c1ccc(OC)cc1 (stereo unspecified) | – | – | – | ? | ?
Cc1cc(C)n2nc(SCC(=O)Nc3ccc(F)cc3)nc2n1 | – | 5µM | – | – | –
CCOC(=O)c1cc(C)sc1N1C(=O)C2C3C=CC(C3)C2C1=O (stereo unspecified) | – | ? | – | 2µM | –
COc1ccc(CCn2c(N)c(C#N)c3nc4ccccc4nc32)cc1OC | – | 16µM | – | – | –
CCCn1nnnc1SCC(=O)NCc1cccs1 | – | – | – | – | –
